Shown are actives, neighbours in structure and some others; about 3.6% of the full set was active somewhere.
HSF1 inhib: HSF1 inhibitors in luciferase reporter cells, primary screen, cell-based, NIH3T3, luminescence; NIH3T3-HGL HSE-luciferase, MG132-induced, luminescence 8 h; active compounds read low; activity change, negative = inhibition, % at 7.5 µM (by protocol); 0.77% of 300,000 active;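 active = more than half of replicate wells show activity change below -50%, luminescence cut by over half; inconclusive = some wells, but at most half, below -50%; inactive = no replicate well below -50%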;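 also: luciferase reports HSF-1 transcriptional activity via heat shock element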
TROY NFkB inh: inhibitors of TROY-driven NF-kB signaling, primary screen, Q293 LMP1-TROYcd cells, NF-kB luciferase, uHTS; Q293 LMP1-TROYcd NF-kB luciferase reporter, 4 h; AID 1347056, 2019; inhibition, % at 10 µM; 0.98% of 360,000 active;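 active = compounds whose plate-normalised and pattern-corrected inhibition of the luciferase reporter signal at the single screening dose is 50% or more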
HSF1 activator: HSF-1 activators, primary screen, NIH3T3-HGL cells, MG132 stress, luminescence, single point; NIH3T3-HGL HSF-1 luciferase reporter, 8 h; 100% = twice DMSO control signal; activation, % at 9 µM; 1.7% of 300,000 active;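 active = mean replicate activation of at least 50% with a set share of replicates each reaching 50%; inconclusive = only one of those two conditions met; inactive = mean below 50% and too few replicates reaching it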
TWEAK Fn14 block: inhibitors of TWEAK-Fn14 signaling, primary screen, luciferase reporter cells, uHTS; 2% of 360,000 active; TWEAK-stimulated Fn14 reporter cells, luciferase luminescence, 8 h; inhibition, % at 10 µM; in the data active = inhibition above about 50%
EBV LMP1 NFkB: EBV LMP1-driven NF-kappaB luciferase reporter inhibitors, primary screen, cell-based, luminescence, single point; LMP1-induced NF-kappaB luciferase reporter cells; inhibition, % at 12.5 µM; 0.69% of 350,000 active; AID 504558, 2011; in the data active = inhibition above about 41%; inconclusive = no clear call, values can overlap the other calls
LGR2 antag: inhibitors of bursicon-induced LGR2 CRE-luciferase signal, primary screen, cell-based, HEK293, CRE-luciferase reporter, bursicon stimulation; Drosophila bursicon receptor LGR2 (rickets); bursicon-stimulated, 4 h; inhibition, % at 9.99 µM; 0.35% of 380,000 active;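 active = drop in luminescence signal, shown as inhibition above about 50% in the replicate tests, limit read from the data, passing the limit was not always enough; inconclusive = probably only some replicates passing the limit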;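 also: agonist challenge used bursicon conditioned medium at about half maximal strength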
Hits are given with their value; n = inactive; u = inconclusive; x = no result shown.

SMILES | HSF1 inhib | TROY NFkB inh | HSF1 activator | TWEAK Fn14 block | EBV LMP1 NFkB | LGR2 antag
Cc1ccc(-c2nnc(-c3cccc(Br)c3)o2)cc1 | n | n | 64.0 | n | n | x
COc1ccc(C(=O)O/N=C(/c2ccccc2)c2ccncc2)cc1 | n | n | n | n | n | n
CCOC(=O)N1CCC(n2c(=S)[nH]c3ccccc3c2=O)CC1 | n | n | n | n | 65.9 | n
Cn1ncc([N+](=O)[O-])c1C(=O)Nc1cccc2ccccc12 | n | n | n | n | n | n
COc1ccc(NC(=O)N(C)C[C@@H]2Oc3cc(-c4ccc(C)cc4)ccc3S(=O)(=O)N([C@H](C)CO)C[C@H]2C)cc1 | x | x | x | x | x | n
CNc1ccc(Br)cc(C(=O)/C=C/c2cccc(Cl)c2Cl)c1=O | x | n | x | n | u | n
Cc1ccc(S(=O)(=O)CCN2CCC(O)(c3ccccc3)CC2)cc1 | n | n | n | n | n | n
C[C@H](CO)N1C[C@H](C)[C@@H](CN(C)C(=O)NC2CCCCC2)Oc2c(NS(=O)(=O)c3cn(C)cn3)cccc2C1=O | x | n | x | n | 49.8 | n
O=C(CSc1ccc(Br)cc1)Nc1ccccc1N1CCOCC1 | -77 | n | n | n | n | n
Cc1sc(-c2ccccn2)nc1OC(=O)c1ccc(Cl)cc1 | n | 58.4 | n | n | n | x
Clc1ccc(OCc2nc(-c3ccccn3)no2)c(Br)c1 | n | n | n | 67 | n | 69
O=C(Nc1nc(-c2cc3ccccc3oc2=O)cs1)c1ccc(Br)o1 | n | n | 65.7 | n | n | x
CCCNC(=O)N1C[C@H](O)COC[C@@H]2O[C@H](CC(=O)N3CCOCC3)CC[C@H]21 | x | x | x | x | x | n
C=CCNC(=O)c1ccc2nc(Cc3ccc(OC)cc3)oc2c1 | n | n | 78 | n | n | n
O=C(COc1ccc(F)c(Cl)c1)c1ccc[nH]1 | n | n | 93 | n | n | x
CCc1ccc(N2C(=O)C3C4CCC(C4=C(C)C)C3C2=O)cc1 (stereo unspecified) | n | n | n | n | n | n
COc1ccccc1-c1cc(C(F)(F)F)nc(S(=O)(=O)CCCC(=O)N2CCCCC2C)n1 (stereo unspecified) | n | 65 | 79 | 83 | n | x
CCCCCCN1CCN(C2CN(Cc3cn(Cc4ccc(Cl)cc4)nn3)S(=O)(=O)C2)CC1 (stereo unspecified) | x | n | x | n | x | n
O=C(NCc1ccc(F)cc1)[C@H]1[C@H](CO)[C@H]2Cn3c(cccc3=O)[C@@H]1N2 | x | x | x | x | x | n
O=C(CNC(=O)[C@@H]1Cc2ccccc2CN1)Nc1ccc2c(c1)OCCO2 | -52 | n | n | n | n | n
c1csc(CNc2ccc3c(c2)OCCO3)c1 | x | n | x | 62.6 | n | 51.4
CN(C)S(=O)(=O)c1ccc(NC(=O)c2cc(-c3cccs3)nc3ccccc23)cc1 | n | 88.2 | n | n | n | n
CCCC(c1nnnn1C(C)(C)CC)N(Cc1ccco1)Cc1cc2ccc(OC)cc2[nH]c1=O (stereo unspecified) | n | n | 57 | n | n | x
CCC(=O)N(C)C[C@@H]1Oc2cc(C3=CCCC3)ccc2S(=O)(=O)N([C@H](C)CO)C[C@H]1C | x | x | x | x | x | n
Cc1ccc(S(=O)(=O)NC2c3cccc4cccc(c34)C2Sc2nncn2C)cc1 (stereo unspecified) | n | n | 67 | n | n | x
SMILES | HSF1 inhib | TROY NFkB inh | HSF1 activator | TWEAK Fn14 block | EBV LMP1 NFkB | LGR2 antag
Cc1noc(C)c1S(=O)(=O)Nc1ccc2c(c1)C(=O)N([C@@H](C)CO)C[C@H](C)[C@H](CN(C)C(=O)CCCN(C)C)OCCCC[C@H](C)O2 | x | x | x | x | x | n
CC(=O)C1=C(C)NC(SCC(=O)c2ccccc2)=C(C#N)C1c1ccco1 (stereo unspecified) | n | x | 77 | x | x | x
Cc1cccc(C)c1NS(=O)(=O)c1ccc2c(c1)NC(=O)CO2 | n | n | n | n | n | n
Cc1cccc(OCc2nnc(SCC(=O)N(C(C)C)C(C)C)n2Cc2ccco2)c1C | n | n | 60.1 | n | n | n
COc1ccc2c3c(n(C)c2c1)[C@@H](CO)N(Cc1cccc(Cl)c1)CC31CN(C(C)=O)C1 | x | x | x | x | x | n
COc1cccc(C2=NO[C@@H]3C(=O)N(c4ccc5c(c4)OCCO5)C(=O)[C@H]23)c1OC | n | 69 | n | 77 | n | x
Cc1nn(C)cc1/C=N\NC(=O)c1ccc2c(c1)c(C)c(C)n2Cc1ccccc1 | n | n | 128 | n | n | x
Cc1cc2cc(CN(CCN(C)C)C(=S)NCc3ccco3)c(=O)[nH]c2cc1C | n | n | n | n | n | n
O=C(N/N=C/C(Br)=C/c1ccccc1)c1cccs1 | n | n | 130 | n | n | n
Cc1cccc(NC(=O)CSc2nc3ccccc3c3nc(CCc4c(C)n[nH]c4C)nn23)c1 | n | n | n | 60 | n | x
CCc1nnc(NC(=O)C2Cc3ccccc3CN2S(=O)(=O)c2ccc(C)cc2)s1 (stereo unspecified) | n | n | 58 | n | n | x
Cc1ccc(S(=O)(=O)Cc2ccc(C(=O)N3CCC(C)CC3)cc2)cc1 | n | n | n | n | n | n
O=C(CC1SC(=Nc2ccccc2)N(CCc2c[nH]c3ccccc23)C1=O)Nc1ccccc1F (stereo unspecified) | n | n | n | n | n | n
Cc1ccc(C)c(Cn2nc(-c3ccccc3)ccc2=O)c1 | n | 56.3 | n | n | n | n
CC(C)(C)c1ccc(C(=O)Nc2sc3c(c2C(=O)O)CCC3)cc1 | n | 61.9 | n | 87.7 | n | n
O=C1NC(c2ccc(O)cc2)Nc2ccccc21 (stereo unspecified) | n | n | n | n | n | n
CCC1Sc2ccc(S(=O)(=O)Nc3ccc(OC)cc3)cc2NC1=O (stereo unspecified) | -56 | n | n | n | n | n
COc1ccc(NC(=O)Nc2ccc3c(c2)C(=O)N([C@H](C)CO)C[C@H](C)[C@H](CN(C)Cc2ccncc2)O3)cc1 | x | x | x | x | x | n
Brc1ccc(N/N=C(/N=Nc2nn[nH]n2)c2ccccc2)cc1 | x | n | x | n | 58 | n
CCOC(=O)N1CCC2(CC1)CC(=O)c1cc(O)ccc1O2 | n | n | n | 64 | n | x
CC(C)NC(=O)N(C)C[C@@H]1Oc2ccc(NC(=O)Nc3ccc(F)cc3)cc2C(=O)N([C@@H](C)CO)C[C@H]1C | x | x | x | x | x | n
CCc1nnc(NC(=O)C2Cc3ccccc3CN2S(=O)(=O)c2cccs2)s1 (stereo unspecified) | n | n | 84 | n | n | x
Cc1cc(C(=O)Cn2nc(C(=O)O)c3ccccc3c2=O)c(C)n1C1CC1 | n | n | n | n | n | n
Cc1ccc(S(=O)(=O)N2CCN(C(=O)C3CCN(c4ncnc5sc(C)c(C)c45)CC3)CC2)c(C)c1 | x | n | x | 51 | n | n
C[C@@H]1CN([C@H](C)CO)C(=O)c2cc(C3=CCCC3)cnc2O[C@@H]1CN(C)C(=O)NC1CCCC1 | x | x | x | x | x | n
CCCC(=O)Nc1ccc2c(c1)OC[C@@H](C)N(C(=O)CN(C)C)C[C@@H](C)[C@@H](OC)CN(C)C2=O | x | x | x | x | x | n
CC(C)CCNC(=O)CSc1nc2ccccc2c(=O)[nH]1 | n | n | 55.5 | n | n | x
